High-throughput results: PubChem BioAssay, National Center for Advancing Translational Sciences (NCATS)
Sampled rows, rich in hits. Any-hit rate of the full collection: about 3.1%.
uPA generation = qHTS for Inhibitors of Cell Surface uPA Generation. Potency, µM (top dose mostly 38.3 µM), usual class: inhibitors. 330,000 compounds, 0.31% hits. cell surface uPA generation assay, qHTS; active = well fitted inhibition curve with a large enough effect; inconclusive = small, poorly fitted or top-dose-only effect; inactive = no such curve, though single readings can be large or run the other way; tested in mouse RAW 264.7 cells; note: nearly all actives have a fitted effect of over 55% in size
D3 antag = qHTS of D3 Dopamine Receptor Antagonist: qHTS | D(3) dopamine receptor (Homo sapiens), P35462 | D3R cells, DiscoveRx beta-arrestin luminescence, antagonist mode; stronger effect = lower value | max response, negative = inhibition, % | 360,000 compounds, 2.5% hits | AID 652054, 2013; in the data active = max response below about -50%; inconclusive = no clear call, values can overlap the other calls
Target sequence (P35462 whole entry, looked up): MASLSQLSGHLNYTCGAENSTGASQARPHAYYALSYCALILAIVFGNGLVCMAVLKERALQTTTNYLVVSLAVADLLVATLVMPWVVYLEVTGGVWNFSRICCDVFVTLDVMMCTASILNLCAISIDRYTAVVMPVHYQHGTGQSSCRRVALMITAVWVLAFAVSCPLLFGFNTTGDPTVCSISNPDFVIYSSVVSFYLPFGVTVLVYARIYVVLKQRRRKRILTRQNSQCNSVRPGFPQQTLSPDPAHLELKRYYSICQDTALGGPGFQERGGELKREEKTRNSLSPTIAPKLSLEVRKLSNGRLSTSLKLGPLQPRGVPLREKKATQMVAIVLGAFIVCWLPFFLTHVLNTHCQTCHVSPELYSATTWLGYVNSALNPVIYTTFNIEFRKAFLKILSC
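Cells expressing the human receptor were seeded at 1500 cells/well, incubated overnight at 37 degrees C in 5% CO2, then exposed to library compounds with dopamine controls for 90 minutes at 37 degrees C before luminescent detection.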
RGS4 inhibitor = Inhibitors of Regulator of G Protein Signaling (RGS) 4: qHTS. Potency, µM (top dose mostly 114 µM), usual class: inhibitors. Transcreener GDP fluorescence polarization, RGS4-accelerated GTP hydrolysis. AID 504845, 2011. 390,000 compounds, 0.039% hits; active = well fitted inhibition curve with a large enough effect; inconclusive = small, poorly fitted or top-dose-only effect; inactive = no such curve, though single readings can be large or run the other way; note: nearly all actives have a fitted effect of over 75% in size
Target sequence (P49798 whole entry, looked up): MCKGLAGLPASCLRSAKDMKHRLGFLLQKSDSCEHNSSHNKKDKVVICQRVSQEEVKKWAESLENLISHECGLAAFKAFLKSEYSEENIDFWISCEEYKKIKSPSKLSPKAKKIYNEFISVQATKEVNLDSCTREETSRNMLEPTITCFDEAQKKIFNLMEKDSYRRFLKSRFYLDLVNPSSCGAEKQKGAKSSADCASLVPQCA
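MLSMR compounds (23 nl, pin-transferred) preincubated 10 min at room temperature with a 500nM (2x) first reagent, then RGS4 at 900nM (2x) plus Transcreener GDP mix added; fluorescence polarization (620/688 nm) read before and after 90 min at 30 °C.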
D3 ag = qHTS of D3 Dopamine Receptor Agonist: qHTS | D(3) dopamine receptor (Homo sapiens), P35462 | D3R DiscoveRx beta-arrestin cells, luminescence, 90 min | max activation, % | 410,000 compounds, 0.58% hits | AID 652048, 2013; in the data active = max activation above about 30%
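Cells at 1500/well, incubated overnight, then treated with pinned compounds (dopamine as control) for 90 min at 37 degrees C. DiscoveRx reagent added for 30 - 60 minutes at room temperature; luminescence read.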
Of the large screens only hits and unclear results are named; the others gave an inactive call.

O=C(CSc1nnc(-c2ccc(Br)cc2)n1-c1ccccc1)c1ccccc1	none (no result: uPA generation, D3 antag)
O=C1c2ccccc2NC(c2ccc3c(c2)OCO3)N1Cc1ccco1 (configuration not stated)	none (no result: uPA generation, D3 antag, D3 ag)
CN1CCN(C(=O)c2ccc3ccccc3c2)CC1	D3 antag -83 (no result: uPA generation)
Cn1c(=O)n(C)c2cc(N3CCCCC3)c(NC(=O)c3c(F)cccc3F)cc21	none (no result: uPA generation, D3 antag)
COc1ccc(NC(=O)c2c(NCc3ccc(OC)c(OC)c3OC)sc3c2CCC3)c(OC)c1	RGS4 inhibitor inconclusive (no result: uPA generation, D3 antag)
CC[C@H](C)[C@H](N)C(=O)O	none (no result: uPA generation, D3 antag, RGS4 inhibitor)
COc1ccc(S(=O)(=O)Nc2ccc(-c3cn4ccsc4n3)cc2)cc1C	none (no result: uPA generation, D3 antag)
COc1cc(C(CCN2CCCC(C)C2)c2c(OC)cc(OC)c3c(C)cc(=O)oc23)cc(OC)c1OC (configuration not stated)	none (no result: uPA generation, D3 antag, D3 ag)
Cc1cccc(-c2nc(S(=O)(=O)c3ccc(F)cc3)c(NCCCN3CCOCC3)o2)c1	D3 antag -73
CCSC1=N/C(=C\c2ccc(C(=O)O)cc2)C(=O)S1	none
CN(CC1(C)CCCO1)S(=O)(=O)c1ccc(Cl)c(S(N)(=O)=O)c1 (configuration not stated)	none (no result: uPA generation, D3 antag, RGS4 inhibitor)
O=C(CN1C(=O)C2C3C=CC(C3)C2C1=O)OCC(=O)c1ccc(Cl)c([N+](=O)[O-])c1 (configuration not stated)	D3 antag -70
CCN(C(=O)c1cccn(Cc2ccccc2C)c1=O)c1ccccc1	none (no result: uPA generation, D3 antag)
Ic1ccc(N2CCN(Cc3c[nH]c4ncccc34)CC2)cc1	D3 antag -58
CSc1ccc(CN2CCC(C)(Oc3ccc(C(C)=O)cc3)C2)cc1 (configuration not stated)	D3 antag -69 (no result: uPA generation, RGS4 inhibitor)
C=C[C@]1(C)C=C2C(=O)[C@@]3(O)OC(=O)[C@@]4(CCCC(C)(C)[C@H]34)[C@@]2(O)CC1	D3 antag -58 (no result: uPA generation, RGS4 inhibitor)
O=C(NCCN1CCN(c2ccccc2)CC1)Nc1cccc(Br)c1	D3 antag -75.1
CCCSc1ncc(Cl)c(C(=O)Nc2ccc(S(=O)(=O)N3CCCCC3C)cc2)n1 (configuration not stated)	none (no result: uPA generation, D3 antag)
Cc1cc(C)nc(NC(=O)/C=C/c2ccccc2Cl)n1	none
CCOC(=O)C1CCCN(CCC(=O)Nc2ccc(Br)c(C)c2)C1 (configuration not stated)	D3 antag -54.4
Cc1ccc(COc2ccc(Br)cc2/C=N/O)cc1	D3 antag -94
C=CCNC(=O)/C(C#N)=C/c1c(N2CCN(c3cccc(Cl)c3)CC2)nc2c(C)cccn2c1=O	D3 antag -59
CCC(=O)N1CCc2cc(Br)cc(S(=O)(=O)N3CCN(c4ccc(C)cc4)C(C)C3)c21 (configuration not stated)	none (no result: uPA generation, D3 antag)
O=C(c1cc(-c2ccc(Br)cc2)n[nH]1)N1CCN(S(=O)(=O)c2ccc(Br)s2)CC1	D3 ag 33.8 (no result: uPA generation, D3 antag)
Cc1ccc(-c2ccc(C3C4C=CCCC4(C)C(=O)N3Cc3ccccc3)c(F)c2)cc1 (configuration not stated)	none (no result: uPA generation, D3 antag, D3 ag)
COc1ccccc1CCNC(=O)C(=O)NCC(c1ccco1)S(=O)(=O)c1ccc(F)cc1 (configuration not stated)	none (no result: uPA generation, D3 antag)
Cn1c(-c2ccccc2)c(C(=O)CCl)c2ccccc21	D3 antag -51
COc1ccccc1[C@H]1C(c2ccc(F)cc2)=NN(c2ccccc2)[C@@H]1CO	none
CCCCC(c1nnnn1CCOC)N1CCN(C(=O)c2ccco2)CC1 (configuration not stated)	none
Fc1ccc(-c2cc3nc4c(c(N5CCOCC5)n3n2)CCCC4)cc1	D3 ag 47.1
CCOc1ccc(NC(=O)Cn2nc(SC)c(S(=O)(=O)c3ccccc3)c2N)cc1	none (no result: uPA generation, D3 antag)
Cc1ccc(C)c(CNC(=O)CN2C(=O)CSc3ccc(S(=O)(=O)N(C)C)cc32)c1	none (no result: uPA generation, D3 antag)
Cc1nc(Nc2ccc3c(c2)OCO3)c2oc3ccccc3c2n1	D3 antag -54.1
CC1CCc2c(sc(NC(=O)c3cccs3)c2C(=O)O)C1 (configuration not stated)	uPA generation 4µM
O=C(NCCCNC(=O)c1cccs1)c1cccs1	D3 antag -64.0
CC(C)COc1ccc(C(=O)CCN2CCCCC2)cc1	none
COCCCNC(=O)c1cc(-c2cccnc2)nc2ccc(S(=O)(=O)N3CCC(C)CC3)cc12	none (no result: uPA generation, D3 antag)
O=C(CN1C(=O)c2ccccc2S1(=O)=O)NC1CCCC1	D3 antag -52
COc1ccc(Cn2c(C(=O)O)c(CNCc3ccccc3F)c3ccc(OC)cc32)cc1	none (no result: uPA generation, D3 antag)
Cc1cccc(-c2cc3nc4c(c(N5CCOCC5)n3n2)CCCC4)c1	none
Cc1cc(Br)ccc1OCCN1CCCC1	D3 antag -69.2
Cc1ccc(C(=O)NNC2=Nc3cccc4cccc2c34)cc1	D3 antag -73.6
NC1=NC2(CCN(Cc3ccccc3)CC2)n2c(nc3ccccc32)N1	D3 antag -74.5
Nc1ccc2oc3ncccc3c(=O)c2c1	D3 antag -98
CCCCCCCCc1nc(=S)[nH][nH]1	D3 antag -67, RGS4 inhibitor inconclusive
O=C(Nc1ccc(Cl)c(C(F)(F)F)c1)NC1CC2CCCC(C1)N2Cc1ccccc1 (configuration not stated)	D3 antag -83.6
Clc1ccccc1CSc1nc(NCCc2ccccc2)c2ccccc2n1	none (no result: uPA generation, D3 antag)
CCOC(=O)C(=C1Nc2ccccc2N1)n1c(-c2cccnc2)nc2ccccc21	D3 antag -64.8 (no result: uPA generation, RGS4 inhibitor)
COc1ccccc1NC(=O)Cn1ccn(-c2cc(C)cc(C)c2)c(=O)c1=O	none (no result: uPA generation, D3 antag)
O=c1c(Br)c(Br)cnn1-c1ccccc1	D3 antag -72
O=[N+]([O-])c1ccc(S(=O)(=O)c2ccccc2)nc1	uPA generation inconclusive, D3 antag -151
CCOc1ccccc1N1CCN(Cc2cccc(OC)c2O)CC1	D3 antag -93 (no result: uPA generation)
COc1ccc(OCCN2CCC(C(=O)NC(c3ccccn3)c3ccccc3OC)CC2)cc1 (configuration not stated)	none (no result: uPA generation, RGS4 inhibitor)
Cc1nn2c(-c3cccc(NC(=O)c4ccc(Cl)cc4)c3)nnc2c2ccccc12	none (no result: uPA generation, D3 antag)
COc1ccc(NC(=O)CCc2c(C)nn(-c3ccc(N4CCCC4)nn3)c2C)cc1Cl	none (no result: uPA generation, D3 antag)
CN(C)CCNc1ccc2ncn3c4ccc(O)cc4c(=O)c1c23	RGS4 inhibitor inconclusive
O=C(c1ccc2c(=O)n(Cc3ccco3)c(=S)[nH]c2c1)N1CCN(c2ccccc2)CC1	D3 antag -50
OCC1(CCCc2ccccc2)CCN(C2CCC2)CC1	none
CC(C)Nc1nc(NCCN2CCCC2)c2sc(-c3ccccc3)cc2n1	D3 antag -65 (no result: uPA generation, RGS4 inhibitor)
C=C(CCC(=O)c1ccccc1)C(=O)c1ccccc1	D3 antag -54
